Inconclusive results are not listed. A call without a number means that no potency is given here. Calls of active or inactive are those of the source. Calls follow the shape of the dose curve; as a rule, active = well fitted inhibition curve with a large enough effect; inconclusive = small, poorly fitted or top-dose-only effect; inactive = flat fitted curve, though single readings scatter.
system: Zika virus NS2B-NS3 protease; assay: Primary screen GU AMC qHTS for Zika virus inhibitors (AID 1347154); settings: Zika NS2B-NS3 unlinked protease, AMC fluorogenic substrate; series mostly up to 54.1 µM; also: nearly all actives have a fitted effect of over 70% in size
Excerpt: Avindra Nath, Ph.D., National Institute of Neurological Disorders and Stroke (NINDS), Bethesda, MD
Radhakrishnan Padmanabhan, Ph.D., Georgetown University (GU), Washington D.C.
Zika Virus causes congenital defects, including microcephaly and is associated with Guillain-Barre syndrome, eningoencephalitis and myelitis in infected adult. […] Using a target-based approach, we hope to establish a screening paradigm to uncover novel, cell-active NS2B-NS3 protease (Zika Virus) specific inhibitors from NCATS' collection of small molecules using qHTS.
Early Translation Branch (ETB)
National Center for Advancing Translational Sciences (NCATS), Rockville, MD
National Institute of Health (NIH), Bethesda, Maryland
Padmanabhan lab provided the NS2B hydrophilic domain and NS3 protease domain in a noncovalent complex used for the unlinked assay. Control compound aprotinin is obtained from Thermo Scientific (#78432; Waltham, Massachusetts). NS2B-NS3 AMC substrate (Bz-Nle-Lys-Arg-Arg-AMC; Nle-KRR-AMC) purchased from Bachem (#I-1995; Torrance, CA). Ac-VKTGKR-AMC purchased from Genscript or Bachem, Ac-FAAGKR-AMC purchased from Genscript, Ac-GLVKRR-AMC purchased from Genscript, Ac-LKKR-AMC purchased from Genscript.
GU AMC unlinked NS2B-NS3 protease qHTS protocol
Briefly, 3 microL of Zika virus unlinked NS2B-NS3 protease (25 nM for linked final concentration), in assay buffer (10 mM Tris-HCl pH 8.0 with 0.01% Tween 20) was dispensed into a 1,536-well solid-bottom black plate (Greiner Bio One, Monroe, NC). […] Plates were then read immediately on a ViewLux High-throughput CCD imager (PerkinElmer, Waltham, MA) equipped with standard UV fluorescence optics (340(30) nm excitation, 450(20) nm emission) then incubated (room temperature, protected from light) for 15 minutes (~20% conversion). The change in fluorescence intensity over the 15-minute reaction period was normalized against no-inhibitor and no-enzyme controls and the resulting percent inhibition data were fitted to a 4-parameter Hill equation. Aprotinin was used as the intraplate control.
Potency is read from the fitted curve at half-maximal effect.

**Q.** With `CC1(C)CO[C@H](CC(=O)O)CN1` as the compound, how does the Potency read?
**A.** Its Potency is “inactive”.

**Q.** Which Potency does the source give for `Oc1cc2c(cc1O)[C@H](c1ccccc1)CNCC2` here?
**A.** The Potency was “inactive”.

**Q.** With `Nc1c(S(=O)(=O)O)cc(Nc2cccc3ccccc23)c2c1C(=O)c1ccccc1C2=O` as the compound, how does the Potency read?
**A.** The Potency was “inactive”.

**Q.** With `C=NCc1cc2c(OC[C@@H](O)CNC(C)(C)C)cccc2[nH]1` as the compound, how does the Potency read?
**A.** Its Potency is “inactive”.

**Q.** For `CCCCCCCC/C=C\CCCCCCCC(=O)N[C@@H](CO)Cc1ccc(O)cc1`, which Potency is on record?
**A.** Its Potency is “inactive”.

**Q.** Which Potency does the source give for `CC[N+](C)(CC)CC(=O)Nc1c(C)cccc1C` here?
**A.** The Potency was “inactive”.

**Q.** Which Potency does the source give for `Nn1cc(Br)c(=O)[nH]c1=O` here?
**A.** The Potency was “inactive”.

**Q.** How did the Potency turn out when `CCOC(=O)C1CSC(Cc2ccc(OCc3ccc([N+](=O)[O-])cc3)cc2)N1` (stereo not given) was run?
**A.** Its Potency is “inactive”.

**Q.** How did the Potency turn out when `O=Nc1c(-c2c(O)[nH]c3ccccc23)[nH]c2ccccc12` was run?
**A.** Its Potency is “inactive”.

**Q.** How did the Potency turn out when `O=C(Nc1ccc([N+](=O)[O-])cc1O)Nc1ccccc1Br` was run?
**A.** Its Potency is “inactive”.

**Q.** How did the Potency turn out when `CCCCNC(=O)[C@@H]1Cc2ccccc2N1C(=O)[C@H](N)CC` was run?
**A.** The Potency was “inactive”.

**Q.** For `COC(=O)C1=C(C)NC(C)=C(C(=O)NCCCN2CCC(c3ccccc3)(c3ccccc3)CC2)C1c1ccc([N+](=O)[O-])cc1` (stereo not given), which Potency is on record?
**A.** The Potency was “inactive”.

**Q.** For `N[C@@H](Cc1cc(CP(=O)(O)O)cc(-c2ccccc2Cl)c1)C(=O)O`, which Potency is on record?
**A.** Its Potency is “inactive”.

**Q.** How did the activity change, negative = inhibition turn out when `CC[C@H](C)[C@H](NC(=O)[C@H](CCCN=C(N)N)NC(=O)[C@H](CCCN=C(N)N)NC(=O)[C@H](CC(C)C)NC(=O)[C@H](Cc1ccccc1)NC(=O)CNC(=O)CN)C(=O)N[C@@H](CCCN=C(N)N)C(=O)N1CCC[C@H]1C(=O)N[C@@H](CCCCN)C(=O)N[C@@H](CC(C)C)C(=O)N[C@@H](CCCCN)C(=O)O` was run?
**A.** The activity change, negative = inhibition was 11.9% [at 6.83 µM] (inactive).

**Q.** How did the activity change, negative = inhibition turn out when `CCCCCCCCCCCCC/C=C/[C@@H](O)[C@H](CO)NC(C)=O` was run?
**A.** Its activity change, negative = inhibition is 16.6% [at 6.83 µM] (inactive).

**Q.** How did the Potency turn out when `COc1ccc(-c2nc(C(=O)N3CCN(C)CC3)sc2-c2ccc(OC)cc2)cc1` was run?
**A.** Its Potency is 26.7 µM (active).

**Q.** Which Potency does the source give for `COC(=O)/C=C/c1cc(O)ccc1O` here?
**A.** Its Potency is “inactive”.

**Q.** With `CC[C@]1(O)C[C@@H]2CN(CCc3c([nH]c4ccccc34)[C@](C(=O)OC)(c3cc4c(cc3OC)N(C=O)[C@H]3[C@@](O)(C(=O)OC)[C@H](C(=O)OC)[C@@]5(CC)C=CCN6CC[C@]43[C@H]65)C2)C1` as the compound, how does the Potency read?
**A.** The Potency was “inactive”.

**Q.** `Clc1ccc2ncnc(NCc3ccc4c(c3)OCO4)c2c1` was tested. Which Potency did it give?
**A.** Its Potency is “inactive”.

**Q.** For `CC/C=C\C/C=C\C/C=C\CCCCCCCCCCCC(=O)O`, which activity change, negative = inhibition is on record?
**A.** The activity change, negative = inhibition was -2.15% [at 6.83 µM] (inactive).

**Q.** Which Potency does the source give for `CC[C@@](N)(C(=O)O)c1ccc(C(=O)O)cc1` here?
**A.** Its Potency is “inactive”.

**Q.** Which Potency does the source give for `CCCn1c(=O)c2[nH]c(-c3ccc(OCC(=O)Nc4ccc(C(C)=O)cc4)cc3)nc2n(CCC)c1=O` here?
**A.** The Potency was “inactive”.

**Q.** `CC[C@]1(c2ncc[nH]2)Cc2ccccc2O1` was tested. Which Potency did it give?
**A.** The Potency was “inactive”.

**Q.** For `Clc1ccccc1CNCC1CCC(CNCc2ccccc2Cl)CC1` (stereo not given), which Potency is on record?
**A.** Its Potency is “inactive”.

**Q.** How did the activity change, negative = inhibition turn out when `CCCCC[C@H](O)/C=C/C1=C(CCCCCCC(=O)O)C(=O)CC1` was run?
**A.** Its activity change, negative = inhibition is 14% [at 6.83 µM] (inactive).

**Q.** For `Cc1sc(N)c(C(=O)c2cccc(C(F)(F)F)c2)c1C`, which Potency is on record?
**A.** Its Potency is “inactive”.

**Q.** For `CC1OC(OC2C(CO)OC(OC3C(CO)OC(O)C(O)C3O)C(O)C2O)C(O)C(O)C1NC1C=C(CO)C(O)C(O)C1O` (stereo not given), which Potency is on record?
**A.** Its Potency is “inactive”.

**Q.** `COc1cccc(OC)c1OCCNC[C@@H]1COc2ccccc2O1` was tested. Which Potency did it give?
**A.** Its Potency is “inactive”.

**Q.** With `CCCCC/C=C\C=C\[C@H](O)CCCCCCCC(=O)O` as the compound, how does the activity change, negative = inhibition read?
**A.** The activity change, negative = inhibition was 19.3% [at 0.59 µM] (inactive).

**Q.** Which Potency does the source give for `N[C@@H](C(=O)O)[C@H](CC(=O)O)c1ccc(Cl)cc1` here?
**A.** Its Potency is “inactive”.

**Q.** Which Potency does the source give for `O=C(c1ccc2c(c1)OCO2)N1CCCCC1` here?
**A.** The Potency was “inactive”.

**Q.** How did the Potency turn out when `CCOC(=O)[C@H](N)/C=C(\C)CP(=O)(O)O` was run?
**A.** Its Potency is “inactive”.

**Q.** For `CCN(CC)CCCCN1c2ccccc2Oc2ccc(Cl)cc21`, which Potency is on record?
**A.** The Potency was “inactive”.

**Q.** `CC(=O)N(O)[C@@H]1c2cc(C#N)ccc2OC(C)(C)[C@H]1O` was tested. Which Potency did it give?
**A.** The Potency was “inactive”.

**Q.** Which Potency does the source give for `C[C@H](NC[C@H](O)CP(=O)(O)CC1CCCCC1)c1ccc(Cl)c(Cl)c1` here?
**A.** Its Potency is “inactive”.

**Q.** How did the activity change, negative = inhibition turn out when `CCCCCCCCCCCCCCCC(=O)OCC(COP(=O)(O)O)OC(=O)CCCCCCCCCCCCCCC` (stereo not given) was run?
**A.** Its activity change, negative = inhibition is 13.2% [at 6.83 µM] (inactive).

**Q.** For `COc1cc(OC)c(C(=O)CCCCN2CCC3(CC2)NC(=O)NC3=O)cc1NS(=O)(=O)c1ccc(C(F)(F)F)cc1`, which Potency is on record?
**A.** The Potency was “inactive”.

**Q.** How did the Potency turn out when `CC(C)C[C@H](NC(=O)N1CCCCCC1)C(=O)N[C@H](Cc1cn(C)c2ccccc12)C(=O)N[C@H](Cc1ccccn1)C(=O)O` was run?
**A.** The Potency was “inactive”.

**Q.** `N[C@H](C(=O)O)c1cccc(O)c1` was tested. Which Potency did it give?
**A.** Its Potency is “inactive”.

**Q.** With `CC(=O)ON(C(C)=O)S(=O)(=O)c1ccc(Cl)cc1` as the compound, how does the Potency read?
**A.** The Potency was “inactive”.
